{"source": "PubChem BioAssay AID2315", "about": "(National Center for Advancing Translational Sciences (NCATS), 2010)", "note": "“And” between values parts separate entries of the source, which are not always exact repeats. Equal values may be shown once. Hit rate of the full screen: of about 290,000 compounds, about 27,000 (9.3%) were called active. This excerpt belongs to a sample that is enriched for actives. A number with no mark means an inactive call. Cut-off read from the data, not from the text of the source: active = inhibition mostly above about 28% (no sharp cut-off); inactive = mostly below about 43%."}
{"assay": "A qHTS for Small Molecule Inhibitors of Shiga Toxin; note: 0% is about no effect", "settings": "Vero cells, Shiga toxin protein synthesis inhibition reporter; at 38.7 µM, stronger effect = higher value"}
{"smiles": "COc1cc([N+](=O)[O-])cc([N+](=O)[O-])c1NC(=O)N1CCOCC1", "inhibition": "-11.6%"}
{"smiles": "O=C(CNC(=O)[C@@H]1Cc2ccccc2CN1)NC1CCCCC1", "inhibition": "-13.1%"}
{"smiles": "CCOC(=O)NNC(=O)c1ccc(Cl)cc1", "inhibition": "11.6%"}
{"smiles": "CCNC(=O)Nc1ccc(S(=O)(=O)Nc2cnc(C)nc2C)cc1", "inhibition": "-5.43%"}
{"smiles": "CCn1ccnc1CN(C)C(=O)c1cc(COc2ccc(Cl)cc2OC)on1", "inhibition": "49.5% (active)"}
{"smiles": "CCC(C)NC(=O)c1c(N)n(/N=C/c2cccs2)c2nc3ccccc3nc12", "note": "(centres undefined)", "inhibition": "107% (active)"}
{"smiles": "O=C(CNC(=O)c1ccc(Br)o1)NCC1CCCO1", "note": "(centres undefined)", "inhibition": "-17.7%"}
{"smiles": "O=C(NCc1cccnc1)C(=O)Nc1nc(-c2ccccc2)cs1", "inhibition": "98% (active)"}
{"smiles": "Cc1cc(C(=O)NC2CC(C)(C)Cc3c2cnn3-c2ccccc2)n[nH]1", "note": "(centres undefined)", "inhibition": "-14.3%"}
{"smiles": "O=C(NCCCN1CCOCC1)c1cc(-c2cccc(O)c2)on1", "inhibition": "23.1%"}
{"smiles": "COc1ccc(S(=O)(=O)N(C)CC(=O)NCCCN2CCOCC2)cc1Cl", "inhibition": "-12.5%"}
{"smiles": "Cc1sc2nc(SCC(N)=O)n(C)c(=O)c2c1C", "inhibition": "8.03%"}
{"smiles": "CCCOc1ccc(C(=O)NCCc2ccccc2)cc1", "inhibition": "39.8%"}
{"smiles": "N#CCc1ccc(NC(=O)c2ccccc2C(=O)Nc2ccc(CC#N)cc2)cc1", "inhibition": "57.5% (active)"}
{"smiles": "CCn1c(Cc2ccc(OC)cc2)nnc1SCC(=O)Nc1ccc(N2CCOCC2)cc1", "inhibition": "1.72%"}
{"smiles": "COc1cc(SC)ccc1C(=O)NCCOc1ccccc1Cl", "inhibition": "72.6% (active)"}
{"smiles": "Fc1cccc(Cl)c1COc1ccc(-c2nnco2)cc1", "inhibition": "30.1%"}
{"smiles": "O=C(N[C@@H](Cc1ccccc1)C(=O)OCc1ccccc1)c1nc[nH]c1C(=O)N[C@@H](Cc1ccccc1)C(=O)OCc1ccccc1", "inhibition": "-7.22%"}
{"smiles": "C=CCn1c(C23CC4CC(CC(C4)C2)C3)n[nH]c1=S", "inhibition": "-6.65%"}
{"smiles": "Cc1cccc(NS(=O)(=O)c2cc(Cl)ccc2Cl)n1", "inhibition": "2.75%"}
{"smiles": "COc1ccc(CCNC(=O)CCCCCNC(=O)N2CCn3c2nc2ccccc23)cc1OC", "inhibition": "4.93%"}
{"smiles": "C=C(C)C(=O)O[C@H]1C/C(C)=C\\C(=O)/C=C(\\C)[C@H](O)[C@@H]2OC(=O)C(=C)[C@@H]21", "inhibition": "60% (active)"}
{"smiles": "COc1ccccc1N(C)C(=O)c1cc(S(=O)(=O)N2CCc3ccccc32)cn1C", "inhibition": "8.5%"}
{"smiles": "CN(Cc1ccccc1)C(=O)C1CCCN(c2ncnc3c2nc2n3CCCCC2)C1", "note": "(centres undefined)", "inhibition": "21.9%"}
{"smiles": "Nc1ncc(CN2CCCC(C(=O)Nc3ccc(-c4ccco4)cc3)C2)cn1", "note": "(centres undefined)", "inhibition": "1.36%"}
{"smiles": "Cc1c(OC(C)C(=O)NCC2CCC(C(=O)O)CC2)ccc2c1oc(=O)c1ccccc12", "note": "(centres undefined)", "inhibition": "-3.63%"}
{"smiles": "COc1ccc(C)cc1-n1nnnc1SCC(=O)c1cc(C)n(Cc2ccco2)c1C", "inhibition": "-3.11%"}
{"smiles": "COc1cccc(N2CCN(c3ccc4nnc(CCC(=O)N5CCN(C)CC5)n4n3)CC2)c1", "inhibition": "-1.7%"}
{"smiles": "Cc1onc(NC(=O)c2ccc([N+](=O)[O-])o2)c1Br", "inhibition": "71.2% (active)"}
{"smiles": "O=C(NCCCN1CCCCC1)C1CC(=O)N(CCc2ccccc2)C1", "note": "(centres undefined)", "inhibition": "-8.56%"}
{"smiles": "COCCn1c(SCC(=O)N2CCCCCC2)nc2c(c1=O)SCC2", "inhibition": "-16.9%"}
{"smiles": "Cc1ccc(NC(=S)NC(=O)/C=C/c2ccc(Cl)cc2)cc1", "inhibition": "13%"}
{"smiles": "Fc1ccc(COc2ccc(-c3nnco3)cc2)cc1", "inhibition": "63.9% (active)"}
{"smiles": "COc1cc(OC)cc(C(=O)NCCSCc2ccc(Cl)cc2)c1", "inhibition": "-9.78%"}
{"smiles": "NC(=O)Nc1ccccc1C(=O)NCCc1ccccc1", "inhibition": "83.7% (active)"}
{"smiles": "COc1ccc(N(C)C(=O)C2CCN(S(=O)(=O)c3cccc4nsnc34)CC2)cc1", "inhibition": "8.11%"}
{"smiles": "COc1ccccc1NC(=O)CSc1nnc(CNC(=O)c2ccccc2F)o1", "inhibition": "15.5%"}
{"smiles": "CC(C)(C)C1CCC(C(=O)NCC(c2cccs2)N2CCOCC2)CC1", "note": "(centres undefined)", "inhibition": "-2.93%"}
{"smiles": "O=[N+]([O-])c1ccccc1NCc1ccc(Cl)cc1", "inhibition": "48.7% (active)"}
{"smiles": "Cc1cccc(C(=O)NNC(=O)CSc2nnc(C(C)C)n2C)c1", "inhibition": "-2.77%"}
{"smiles": "Cc1ccc(OCCCC(=O)Nc2ccc(S(=O)(=O)Nc3cc(C)nc(C)n3)cc2)cc1", "inhibition": "12.9%"}
{"smiles": "Cc1cccc(-n2c(C)nc3cc(C(=O)N4CCC5(CC4)OCCO5)ccc32)c1", "inhibition": "13.6%"}
{"smiles": "CCCCOc1ccc(-c2ncc(C(=O)OCC)c(N)n2)cc1", "inhibition": "21.7%"}
{"smiles": "O=C(Nc1nnc(SCc2ccccc2)s1)c1ccco1", "inhibition": "55.6%"}
{"smiles": "Cc1ccc(N(CC(=O)Nc2cccc(N(C)S(C)(=O)=O)c2)S(C)(=O)=O)cc1", "inhibition": "-15.9%"}
{"smiles": "CCN(CC)c1ccc(/C=N/Nc2nc(C)cc(=O)[nH]2)cc1", "inhibition": "2.75%"}
{"smiles": "COc1ccc2nc(C)cc(Nc3cccc(C(=O)O)c3)c2c1", "inhibition": "-3.88%"}
{"smiles": "CCC(C)Cn1c(O)cc2nn(-c3nc4ccccc4s3)c(=O)c-2c1C", "note": "(centres undefined)", "inhibition": "29.1%"}
{"smiles": "CC(=C/c1ccccc1)/C=N/NC(=O)c1cc(C)oc1C", "inhibition": "0%"}
{"smiles": "CC(=O)c1ccc(N2CCN(C(=O)CCNC(=O)Cn3ccc4ccccc4c3=O)CC2)cc1", "inhibition": "26.7%"}
{"smiles": "O=C(Nc1ccncc1)c1c(F)cccc1F", "inhibition": "-10.9%"}
{"smiles": "C=C(C)COc1ccc(-c2ncncc2-c2ccc(OC)cc2)c(O)c1", "inhibition": "-1.7%"}
{"smiles": "CCOC(=O)COn1c(=O)c(-c2ccc(OCC)cc2)[n+]([O-])c2ccccc21", "inhibition": "44.1%"}
{"smiles": "Cc1cccc(N2CCN(S(=O)(=O)c3ccc(-c4cc(C)no4)s3)CC2C)c1", "note": "(centres undefined)", "inhibition": "-9.9%"}
{"smiles": "O=C(NNC(=O)c1cc2c(s1)CCCC2)c1ccccc1", "inhibition": "110% (active)"}
{"smiles": "Cc1ccc(C(=O)Nc2nc(N)n(-c3ccccc3)n2)cc1", "inhibition": "38.4% (active)"}
{"smiles": "O=C(CNC(=O)c1ccc(Br)o1)Nc1ccccc1", "inhibition": "-4.27%"}
{"smiles": "CCc1ccc(N(C(=O)c2csnn2)C(C(=O)NC2CCCCC2)c2ccncc2)cc1", "note": "(centres undefined)", "inhibition": "32.9%"}
{"smiles": "CCOc1c(Cl)cc(/C=N/O)cc1OC", "inhibition": "59.8%"}
{"smiles": "COc1ccc(Cc2nc3ccc(C(=O)NCC4CCOCC4)cc3o2)cc1OC", "inhibition": "37.2%"}
{"smiles": "COc1ccc2oc(-c3cccc(NC(=O)CSc4ccc(Cl)cc4)c3)nc2c1", "inhibition": "13.6%"}
{"smiles": "COCCN(C(=O)C(C)C)c1nnc(-c2ccc(C(C)(C)C)cc2)s1", "inhibition": "24.3%"}
{"smiles": "O=C(Nc1cccnc1)c1ccc2c(c1)OCO2", "inhibition": "33% (active)"}
{"smiles": "CC(C)(C)NC(=O)C(=O)NN=C1CCCCCCC1", "inhibition": "60.6% (active)"}
{"smiles": "CCN1C(=S)N[C@@H](CCc2ccccc2)[C@H](C(=O)OC)[C@H]1C", "inhibition": "-2.85% and 15.7%"}
{"smiles": "COc1ccc(S(=O)(=O)N2CCCC(C(=O)NCCCn3ccnc3)C2)cc1OC", "note": "(centres undefined)", "inhibition": "-5.4%"}
{"smiles": "COc1ccc(N(C)C(=O)CCS(=O)(=O)c2cccc3nsnc23)cc1", "inhibition": "-7.02%"}
{"smiles": "Cc1cc(C)nc(N/N=C/c2c(C)oc3ccccc23)n1", "inhibition": "29.2%"}
{"smiles": "CCOC(=O)Cn1c(O)c(N=NC(=O)CNC(=O)Cc2ccccc2)c2ccccc21", "inhibition": "13.1%"}
{"smiles": "O=C(CSCc1ccc(Cl)cc1)N1CCCCC1", "inhibition": "91.4% (active)"}
{"smiles": "CN1CCN(c2ccc(NC(=O)c3ccc4c(c3)OCCO4)cc2Cl)CC1", "inhibition": "77.9% (active)"}
{"smiles": "CCCn1cc(S(=O)(=O)c2ccc(C)cc2)c(=O)c2cc(OCC)ccc21", "inhibition": "3.51%"}
{"smiles": "O=C(Nc1nonc1-c1ccc(Cl)cc1)c1ccco1", "inhibition": "6.78%"}
{"smiles": "Cc1nn(-c2ccccc2)c2c1c(C)c(CCC(=O)NCC1CCCO1)c(=O)n2C", "note": "(centres undefined)", "inhibition": "-2.28%"}
{"smiles": "O=C(O)C1CCN(C(=O)OCc2ccccc2)CC1", "inhibition": "80.9% (active)"}
{"smiles": "COc1cccc(C(=O)NC(=O)Nc2nc(C)cc(C(F)(F)F)n2)c1", "inhibition": "4.77%"}
{"smiles": "CCCCC(=O)Nc1c2c(nn1-c1ccc([N+](=O)[O-])cc1)CS(=O)(=O)C2", "inhibition": "19.5%"}
{"smiles": "CC(C(=O)c1ccc(-c2ccccc2)cc1)[n+]1cccc(Br)c1", "note": "(centres undefined)", "inhibition": "-5.48%"}
{"smiles": "Cc1cccc(C)c1OCCN1CCOCC1", "inhibition": "1.56%"}
{"smiles": "CN(c1ccccc1)S(=O)(=O)c1ccc(Cl)c(C(=O)NCCc2c[nH]c3ccccc23)c1", "inhibition": "1.16%"}
{"smiles": "CCOC(=O)c1oc2c(CN3CCN(C)CC3)c(O)ccc2c(=O)c1-c1ccc(Br)cc1", "inhibition": "15.8%"}
{"smiles": "NC(=O)C1CCN(C(=O)/C(=C/c2ccco2)NC(=O)c2ccccc2)CC1", "inhibition": "-19%"}
{"smiles": "CC(=O)c1cccc(S(=O)(=O)N2CCC(n3nnc4cc(F)ccc43)CC2)c1", "inhibition": "7.77%"}
{"smiles": "N#Cc1cccc(CN2CCC(=O)N([C@H](CO)c3ccccc3)CC2)c1", "inhibition": "-4.45%"}
{"smiles": "Cc1ccc(CC(=O)Nc2ccc(OC(F)F)c(Cl)c2)cc1C", "inhibition": "-4.66%"}
{"smiles": "CC(=O)Nc1ccc(S(=O)(=O)N(C)CC(=O)NCCC2=CCCCC2)cc1", "inhibition": "-23.7%"}
{"smiles": "C[C@H](C(=O)CC(=O)OC(C)(C)C)[C@H](O)c1ccc(C(F)(F)F)cc1", "inhibition": "1.74%"}
{"smiles": "CCOC(=O)CSc1nnc(NC(=O)c2cccc(S(=O)(=O)N3CCCC3)c2)s1", "inhibition": "-15%"}
{"smiles": "CCc1cc(C(N)=O)c(NC(=O)c2ccc(OC)cc2)s1", "inhibition": "33.1% (active)"}
{"smiles": "COc1ccccc1NC(=O)c1ccc(C)s1", "inhibition": "73.7% (active)"}
{"smiles": "Cc1ccccc1N1CCN(C2CCCN(C(=O)c3cn4c(C)cccc4n3)C2)CC1", "note": "(centres undefined)", "inhibition": "-3.16%"}
{"smiles": "O=C(O)C1CCCN1C1=NS(=O)(=O)c2ccccc21", "note": "(centres undefined)", "inhibition": "-13.3%"}
{"smiles": "Cc1ccc(SCC(CC(C)C)N2CCN(CCc3ccccc3)CCC2=O)cc1", "note": "(centres undefined)", "inhibition": "64.5% (active)"}
{"smiles": "COc1ccc(CNS(=O)(=O)c2ccc(-c3cnc(C4CC4)o3)cc2)cc1", "inhibition": "-4.74%"}
